ssDAF12 agonist: S. stercoralis DAF-12 nuclear receptor activators, primary screen, cell-based, luminescence, HEK293, GRIP1 co-expression, lit1-tk-luc; Nuclear hormone receptor DAF-12 (Strongyloides stercoralis); HEK293 ssDAF-12/GRIP1 lit1-tk-luc reporter; % of 3 µM dafachronic acid response; activation, % at 6.8 µM; 370,000 tested, 1% active; AID 652126, 2013;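 active = activation above the mean over all tested compounds plus 3 SD, cut at about 0.9% in these data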;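 also: 0% = DMSO-only wells and 100% = 3 µM delta7-dafachronic acid wells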
DAX1 inh-1: DAX1 (NR0B1) inhibitors on StAR promoter, primary screen, cell-based, luminescence, SF-1 (NR5A1), full-length DAX-1. HEK293T StAR-luciferase reporter, SF-1/DAX-1 repression relief. inhibition, % at 6.8 µM. 370,000 tested, 1.1% active. AID 652010, 2013;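 active = inhibition above the mean over all tested compounds plus 3 SD, cut at about 3.6% in these data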;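 also: 0% = DAX-1 cells with DMSO and 100% = cells lacking DAX-1 with DMSO; higher inhibition means more luminescence from relief of DAX-1 repression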
hgDAF12 agonist: H. glycines DAF-12 receptor agonists, primary screen, cell-based, luminescence, HEK293, GAL4 fusion, UAS-luciferase | Nuclear hormone receptor DAF-12 (Heterodera glycines), GAL4 fusion | 370,000 tested, 1.8% active | activation, % at 6.8 µM | HEK293 GAL4-hgDAF12 UAS-luciferase reporter, agonist luminescence; normalized to butyrate control;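 active = activation above a cutoff set at the mean of all screened compounds plus 3 SD, cut at about 10% in these data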;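 also: 0% = DMSO wells and 100% = sodium butyrate wells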
hcDAF12 agonist: H. contortus DAF-12 nuclear receptor activators, primary screen, cell-based, luminescence, HEK293, lit1-tk-luc reporter | 370,000 tested, 1.4% active | AID 652067, 2013 | activation, % at 6.8 µM | HEK293 hcDAF-12 lit1-tk-luc reporter; 0% DMSO, 100% Δ7-dafachronic acid;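 active = activation above the mean of all tested compounds plus 3 SD, cut at about 5.5% in these data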;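 also: 100% = response to 3 µM Δ7-dafachronic acid high control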
DAX1 inh-2: DAX1 (NR0B1) inhibitors, primary screen, cell-based, HEK293, Gal4-DAX1, luciferase luminescence. Nuclear receptor subfamily 0 group B member 1 (Homo sapiens), P51843. HEK293 Gal4-DAX1 luciferase reporter. inhibition, % at 6.75 µM. 340,000 tested, 0.99% active. AID 504766, 2011;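 active = inhibition above the mean over all tested compounds plus 3 SD, cut at about 4.2% in these data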;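 also: 0% = DAX1-transfected cells with DMSO and 100% = empty-vector control cells with DMSO; inhibition shows as a rise in luminescence from relieved DAX1 repression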
Target sequence (P51843 207-470 limits assumed): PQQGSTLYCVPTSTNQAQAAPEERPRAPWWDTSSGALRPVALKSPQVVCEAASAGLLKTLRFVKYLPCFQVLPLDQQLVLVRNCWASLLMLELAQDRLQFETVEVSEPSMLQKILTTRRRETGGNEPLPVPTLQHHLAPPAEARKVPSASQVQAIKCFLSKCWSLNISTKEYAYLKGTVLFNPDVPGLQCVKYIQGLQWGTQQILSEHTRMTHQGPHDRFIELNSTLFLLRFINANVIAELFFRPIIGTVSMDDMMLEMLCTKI
hgDAF12 ag: H. glycines DAF-12 receptor agonists, confirmation, cell-based, luminescence, HEK293, GAL4-LBD fusion | shares compounds with hgDAF12 agonist | HEK293 GAL4-hgDAF12 luciferase reporter, agonist mode; percent of butyrate response | activation, % at 6.8 µM | 3,300 tested, 80% active | AID 743050, 2013;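 active = mean activation over triplicate wells above the hit cutoff derived from the earlier primary screen, cut at about 11% in these data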;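 also: 0% = DMSO low control and 100% = 2 mM sodium butyrate high control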
LXRb DAF12 ctr: LXR agonists, Gal4 luciferase reporter, confirmation, counter-screen for hgDAF-12 agonist project, cell-based, luminescence, HEK293, H. glycines campaign; shares compounds with hgDAF12 agonist; 24 h; 3,300 tested, under 10 active; AID 743051, 2013; activation, % at 6.8 µM;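 active = mean activation of the triplicate above a set limit carried over from the primary screen, none filed active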
* = called active by the depositor; / = no result given. This is a sample that favours compounds with a hit; in the whole collection about 4.1% have one here.

SMILES	ssDAF12 agonist	DAX1 inh-1	hgDAF12 agonist	hcDAF12 agonist	DAX1 inh-2	hgDAF12 ag	LXRb DAF12 ctr
O=C(NCCCN1CCOCC1)c1cc(-c2ccccc2)on1	-1	1	26*	3	3	27*	0
CCCNC(=O)C1CC(=O)N(c2ccc(OCc3ccc(Cl)cc3)cc2)C1 (centres undefined)	0	3	15*	5	1	16*	1
Cc1ccc(NC(=O)c2cc(-c3ccco3)on2)cc1	-2	0	3	1	0	/	/
COc1cccc(C(=O)Nc2nc(C)cs2)c1	0	2	15*	2	1	14*	1
Fc1ccc(/C=N/Nc2nccnc2Cl)cc1	0	1	14*	4	6.1*	6	0
COc1ccc(-n2c(SCC(=O)Nc3cc(C)c(NC(=O)c4ccccc4)cc3OC)nnc2-c2ccco2)cc1	0	-3	-3	2	/	/	/
COc1ccc(CNC(=O)c2c(N)[nH]c(C(=O)c3ccccc3)c2-c2ccc3ccccc3c2)cc1OC	-1	-2	3	-3	/	/	/
O=C(Nc1c(-c2ccc(F)cc2)nc2ncccn12)c1ccccc1	0	-1	3	-2	/	/	/
COc1ccc(CC(/C=C/c2ccc(F)cc2)c2ccccc2)cc1 (centres undefined)	-1	-1	-2	-2	/	/	/
Fc1ccc2cnc(-c3ccsc3)cc2c1	0	3	14*	3	/	7	0
CCc1ccc(S(=O)(=O)c2ccc(-n3nc(C)cc3N)cc2)cc1	-1	0	-3	-1	-1	/	/
COc1ccc(OC)c(S(=O)(=O)Nc2ccc(C(=O)Nc3cc(C)on3)cc2)c1	-1	-1	16*	0	/	0	0
O=C(N/N=C\c1ccc2c(c1)OCO2)c1ccco1	1	3	14*	2	4	12*	1
COc1ccccc1OC(C)C(=O)Nc1ccc2c(c1)OCCO2 (centres undefined)	-1	0	-1	-2	0	/	/
CC(=O)c1ccc(NC(=O)c2ccc3snnc3c2)cc1	-1	4	14*	1	0	12*	1
Cc1ccnc(NC(=O)/C=C/c2cccs2)c1	0	3	16*	5.6*	1	19*	1
CCNC(=O)N1CCN(c2ccc(N3CCN(C(=O)NCC)[C@@H](C)C3)c(C)c2)[C@H](C)C1	-1	0	0	-1	/	/	/
COc1ccc(CCN(Cc2cccs2)S(=O)(=O)c2ccc(C)s2)cc1OC	-2	-3	0	-2	/	/	/
O=c1c2cc(Br)ccc2nc(-c2ccc(Cl)cc2)n1O	0	0	1	-1	0	/	/
CCN(CC)c1ccc(/C=N/NC(=O)c2cnccn2)cc1	0	0	18*	1	0	18*	0
Cc1ccc(C(=O)N/N=C/c2ccc(N3CCOCC3)cc2)c(C)c1	-1	0	14*	1	-1	-1	0
COc1cccc(C(=O)O/N=C(\N)c2ccc([N+](=O)[O-])cc2)c1	-1	0	-2	-2	-1	/	/
Brc1c(CSc2nc3ccccc3s2)nc2ncccn12	0	3	16*	1	1	12*	1
COc1ccc(OCCOC(=O)Nc2ccccc2)cc1	-1	-1	2	1	0	/	/
Cn1c(NCCOc2ccccc2)nc2cc(-c3ccc(F)cc3)sc2c1=O	-2	1	-1	-1	/	/	/
SMILES	ssDAF12 agonist	DAX1 inh-1	hgDAF12 agonist	hcDAF12 agonist	DAX1 inh-2	hgDAF12 ag	LXRb DAF12 ctr
CC(OC(=O)c1cccc(S(=O)(=O)N2CCOCC2)c1)C(=O)NC1CCCCC1C (centres undefined)	-1	0	18*	0	0	0	0
Cc1cc2nn(-c3cccc4ccccc34)nc2cc1N	0	0	3	2	0	/	/
O=C(NCCN1CCOCC1)c1cc(-c2cccs2)on1	0	-1	20*	1	3	29*	0
COc1ccc(S[C@]2(C(=O)N3CCN(c4ncccn4)CC3)CC(=O)N(C(=O)C3CC3)[C@@H]2c2ccc(OC)cc2)cc1	-1	-1	1	-1	/	/	/
O=C(CCS(=O)(=O)c1cc2c(cc1Br)CCN2C(=O)C1CC1)N1CCN(c2ccccn2)CC1	-1	-1	5	0	/	/	/
Cc1ccc(NC(=O)C(=O)N2CCCC2)cc1Cl	0	3	15*	2	3	13*	0
O=C(Nc1cccc(C(F)(F)F)c1)OC1CCC12CCC(c1ccccc1)CC2 (centres undefined)	-1	-1	1	4	/	/	/
COc1ccc(/C=C2\SC(=O)N(CCc3nnc(N)s3)C2=O)cc1	1	4.1*	16*	4	2	10	1
Cc1ccc(Nc2ncnc(N)n2)cc1	-1	0	19*	2	0	5	0
Cc1ccc(C)c(NC(=O)c2cc(-c3ccc(Cl)cc3)nc3ccccc23)c1	-1	0	15*	-1	/	1	0
Cc1cc(C)nc(N2CCC(C(=O)N(C)CCc3ccccn3)CC2)n1	-2	0	4	0	/	/	/
N#C/C(=C(/O)c1ccco1)c1nc2ccccc2[nH]1	1.2*	3.9*	22*	1	5.0*	23*	0
Clc1ccc(-c2nc3ccccn3c2CN2CCOCC2)cc1	-1	0	5	0	0	/	/
O=C1c2ccccc2CN1CCSC(=S)N1CCOCC1	0	3	16*	4	3	16*	1
Oc1ccc(/C=C/c2ccc3ccccc3n2)cc1	-2	0	0	1	-7	/	/
CCCCCN1CCCCC(NC(=O)c2cc(OC)c(OC)c(OC)c2)C1=O (centres undefined)	-2	0	4	-1	/	/	/
COc1ccc(S[C@]2(C(=O)N3CCCC3)CC(=O)N(C(=O)CCc3ccccc3)[C@@H]2c2ccc(OC)cc2)cc1	-1	-2	1	-2	/	/	/

Screening results (PubChem BioAssay)
